Here are results for one sequence from paper PMC7862700, “An all-to-all approach to the identification of sequence-specific readers for epigenetic DNA modifications on cytosine”.

What all share (assay): DAPPL (digital affinity profiling via proximity ligation, sequencing); 10 mM Tris-HCl pH 7.5, 50 mM NaCl, 1 mM DTT, 4% glycerol, room temperature, 30 min; GST-TFs on glutathione beads, 16-mer random dsDNA library, 0.1% formaldehyde crosslink after washing; high values mean tight binding
In one test the target is T1, FEV (Homo sapiens, UniProt Q99581 1-238).
T1 sequence: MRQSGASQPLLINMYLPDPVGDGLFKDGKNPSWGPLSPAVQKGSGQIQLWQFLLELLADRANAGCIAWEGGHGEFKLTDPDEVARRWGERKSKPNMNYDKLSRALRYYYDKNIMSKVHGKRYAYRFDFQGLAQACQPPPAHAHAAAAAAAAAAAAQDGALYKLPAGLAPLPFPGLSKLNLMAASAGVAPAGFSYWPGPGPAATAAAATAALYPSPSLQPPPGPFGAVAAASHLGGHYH
The note with it: protein: recombinant; tags: N-terminal GST; dsDNA, one strand shown. The method in brief: (§1)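 Binding signal is given per hexamer as its read frequency for a factor divided by its frequency in the tag-only sample. GST-fused human transcription factors were expressed in yeast, captured on glutathione beads, barcoded with DNA and pooled with that sample, then incubated with 200 nmole of a 16-mer random double-stranded DNA library in Tris/NaCl/DTT/glycerol buffer for 30 min at room temperature. The pools were then washed, crosslinked, proximity-ligated, amplified by PCR and sequenced on an Illumina NextSeq500.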

The next test deals with ETV5 (Homo sapiens, UniProt P41161 1-510). The note with it: protein: recombinant; tags: N-terminal GST; dsDNA, one strand shown. The method in brief: as §1
Chain of ETV5 (P41161 whole entry): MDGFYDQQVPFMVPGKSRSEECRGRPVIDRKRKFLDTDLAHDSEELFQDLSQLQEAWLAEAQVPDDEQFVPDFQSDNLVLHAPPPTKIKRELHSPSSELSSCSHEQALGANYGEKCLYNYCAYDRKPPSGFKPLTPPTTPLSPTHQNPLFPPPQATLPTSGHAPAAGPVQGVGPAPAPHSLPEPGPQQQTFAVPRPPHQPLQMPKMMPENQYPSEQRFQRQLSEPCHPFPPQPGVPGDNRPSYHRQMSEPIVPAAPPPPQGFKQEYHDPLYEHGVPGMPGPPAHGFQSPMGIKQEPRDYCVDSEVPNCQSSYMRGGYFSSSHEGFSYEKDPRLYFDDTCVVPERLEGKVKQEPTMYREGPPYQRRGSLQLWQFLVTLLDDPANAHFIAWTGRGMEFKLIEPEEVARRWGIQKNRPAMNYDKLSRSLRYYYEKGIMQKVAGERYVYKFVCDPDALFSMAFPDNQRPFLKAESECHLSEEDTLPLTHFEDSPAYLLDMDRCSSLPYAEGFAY
The next test addresses HSF1 (Homo sapiens, UniProt Q00613 1-529). The note with it: protein: recombinant; tags: N-terminal GST; chain copies: 3; dsDNA, one strand shown. The method in brief: as §1
The next test concerns the target T2, SPIC (Homo sapiens, UniProt Q8N5J4 1-248).
T2 sequence: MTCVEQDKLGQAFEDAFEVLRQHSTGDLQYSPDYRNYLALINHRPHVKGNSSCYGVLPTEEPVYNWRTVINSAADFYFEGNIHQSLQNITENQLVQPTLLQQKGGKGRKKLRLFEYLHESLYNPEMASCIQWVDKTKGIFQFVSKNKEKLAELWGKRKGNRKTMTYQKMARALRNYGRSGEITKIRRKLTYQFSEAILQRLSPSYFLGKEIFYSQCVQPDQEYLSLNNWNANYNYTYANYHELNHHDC
The note with it: protein: recombinant; tags: N-terminal GST; dsDNA, one strand shown. In a few lines: as §1

The next test deals with ELF4 (Homo sapiens, UniProt Q99607 1-663). The note with it: protein: recombinant; tags: N-terminal GST; dsDNA, one strand shown. The method in brief: as §1
Chain of ELF4 (Q99607 whole entry): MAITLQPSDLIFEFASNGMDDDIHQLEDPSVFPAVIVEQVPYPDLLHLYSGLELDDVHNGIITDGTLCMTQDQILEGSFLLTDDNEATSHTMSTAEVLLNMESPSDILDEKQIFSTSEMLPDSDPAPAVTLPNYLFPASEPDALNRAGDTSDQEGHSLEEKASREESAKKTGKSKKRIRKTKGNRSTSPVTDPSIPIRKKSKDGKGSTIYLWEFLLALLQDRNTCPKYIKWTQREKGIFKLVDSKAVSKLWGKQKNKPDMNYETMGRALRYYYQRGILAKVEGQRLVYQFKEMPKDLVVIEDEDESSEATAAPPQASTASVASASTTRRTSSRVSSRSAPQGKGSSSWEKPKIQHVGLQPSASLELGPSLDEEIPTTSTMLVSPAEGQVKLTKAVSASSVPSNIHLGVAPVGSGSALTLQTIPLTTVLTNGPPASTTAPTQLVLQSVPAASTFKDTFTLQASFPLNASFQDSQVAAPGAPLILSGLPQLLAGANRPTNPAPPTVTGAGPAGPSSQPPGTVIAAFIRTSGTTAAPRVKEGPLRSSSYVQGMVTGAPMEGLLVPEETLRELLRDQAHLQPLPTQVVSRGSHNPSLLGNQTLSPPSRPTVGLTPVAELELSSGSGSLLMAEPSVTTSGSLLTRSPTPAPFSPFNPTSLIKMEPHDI
The target of another test is T3, ELK4 (Homo sapiens, UniProt P28324-2 1-405).
T3 sequence: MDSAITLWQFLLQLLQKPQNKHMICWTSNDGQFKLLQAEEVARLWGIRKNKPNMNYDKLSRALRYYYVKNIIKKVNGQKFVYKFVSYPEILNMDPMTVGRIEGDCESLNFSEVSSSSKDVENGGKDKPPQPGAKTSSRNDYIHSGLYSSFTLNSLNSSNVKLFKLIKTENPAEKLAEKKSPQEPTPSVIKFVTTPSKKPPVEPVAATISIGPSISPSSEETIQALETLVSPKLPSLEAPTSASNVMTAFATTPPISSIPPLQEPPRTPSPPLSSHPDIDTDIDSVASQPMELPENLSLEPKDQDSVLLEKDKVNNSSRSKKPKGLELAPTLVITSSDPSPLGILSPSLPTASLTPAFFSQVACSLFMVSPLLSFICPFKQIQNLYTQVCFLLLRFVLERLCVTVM
The note with it: protein: recombinant; tags: N-terminal GST; dsDNA, one strand shown. The method in brief:
as §1

For the next test, the target named is T4, ETV2 (Homo sapiens, UniProt O00321 1-342).
T4 sequence: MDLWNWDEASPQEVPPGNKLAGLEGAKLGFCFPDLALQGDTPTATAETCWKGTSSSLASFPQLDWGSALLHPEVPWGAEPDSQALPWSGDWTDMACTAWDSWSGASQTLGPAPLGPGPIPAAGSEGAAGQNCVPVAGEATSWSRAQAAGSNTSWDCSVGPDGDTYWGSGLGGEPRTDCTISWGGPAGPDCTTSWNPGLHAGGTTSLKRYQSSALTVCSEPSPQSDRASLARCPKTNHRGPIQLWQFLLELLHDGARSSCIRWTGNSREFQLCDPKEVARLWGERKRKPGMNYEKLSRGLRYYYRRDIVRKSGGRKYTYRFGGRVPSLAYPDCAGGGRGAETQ
The note with it: protein: recombinant; tags: N-terminal GST; dsDNA, one strand shown. In a few lines:
as §1

The target in another test is T5, ELF3 (Homo sapiens, UniProt P78545 1-371).
T5 sequence: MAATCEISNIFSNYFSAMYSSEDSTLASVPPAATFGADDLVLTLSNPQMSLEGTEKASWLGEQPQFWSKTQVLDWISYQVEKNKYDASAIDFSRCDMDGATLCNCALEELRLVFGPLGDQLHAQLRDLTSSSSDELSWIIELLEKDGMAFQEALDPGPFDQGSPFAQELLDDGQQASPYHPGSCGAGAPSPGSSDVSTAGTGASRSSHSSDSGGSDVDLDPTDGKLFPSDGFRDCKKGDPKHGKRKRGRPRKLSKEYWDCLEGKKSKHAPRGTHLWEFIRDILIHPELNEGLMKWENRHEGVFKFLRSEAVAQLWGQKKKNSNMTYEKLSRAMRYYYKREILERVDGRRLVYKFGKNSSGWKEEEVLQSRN
The note with it: protein: recombinant; tags: N-terminal GST; dsDNA, one strand shown. The method in brief: as §1

For the next test, the target named is CRX (Homo sapiens, UniProt O43186 1-299). The note with it: protein: recombinant; tags: N-terminal GST; dsDNA, one strand shown. In a few lines: as §1
Chain of CRX (O43186 whole entry): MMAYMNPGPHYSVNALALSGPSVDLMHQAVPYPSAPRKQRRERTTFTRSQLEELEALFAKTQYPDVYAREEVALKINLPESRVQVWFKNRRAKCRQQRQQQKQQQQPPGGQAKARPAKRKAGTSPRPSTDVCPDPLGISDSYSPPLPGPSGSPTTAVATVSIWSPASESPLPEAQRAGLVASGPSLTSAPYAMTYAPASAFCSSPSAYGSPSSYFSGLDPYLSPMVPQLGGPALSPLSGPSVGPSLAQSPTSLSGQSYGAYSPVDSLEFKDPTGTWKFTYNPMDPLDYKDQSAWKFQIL
A further test concerns the target ETV1 (Homo sapiens, UniProt P50549 1-477). The note with it: protein: recombinant; tags: N-terminal GST; dsDNA, one strand shown. In a few lines: as §1
The next test has as its target T6, ERF (Homo sapiens, UniProt P50548 1-548).
T6 sequence: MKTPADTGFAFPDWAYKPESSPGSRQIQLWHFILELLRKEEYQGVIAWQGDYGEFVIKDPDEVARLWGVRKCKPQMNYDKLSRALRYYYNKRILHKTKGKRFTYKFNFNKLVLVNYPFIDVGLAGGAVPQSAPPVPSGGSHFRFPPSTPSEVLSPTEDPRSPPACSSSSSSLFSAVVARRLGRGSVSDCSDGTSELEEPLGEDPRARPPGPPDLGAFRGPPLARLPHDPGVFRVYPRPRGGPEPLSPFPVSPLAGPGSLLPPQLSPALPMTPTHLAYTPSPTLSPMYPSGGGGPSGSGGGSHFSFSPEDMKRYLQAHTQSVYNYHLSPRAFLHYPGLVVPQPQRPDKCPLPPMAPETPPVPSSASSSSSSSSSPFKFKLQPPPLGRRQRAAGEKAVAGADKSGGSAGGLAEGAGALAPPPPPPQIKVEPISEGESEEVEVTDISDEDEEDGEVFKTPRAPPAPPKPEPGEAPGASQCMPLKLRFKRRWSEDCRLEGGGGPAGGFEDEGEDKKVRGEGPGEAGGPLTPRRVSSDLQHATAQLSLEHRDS
The note with it: protein: recombinant; tags: N-terminal GST; dsDNA, one strand shown. The method in brief: as §1

The next test deals with T7, ETV3L (Homo sapiens, UniProt Q6ZN32 1-361).
T7 sequence: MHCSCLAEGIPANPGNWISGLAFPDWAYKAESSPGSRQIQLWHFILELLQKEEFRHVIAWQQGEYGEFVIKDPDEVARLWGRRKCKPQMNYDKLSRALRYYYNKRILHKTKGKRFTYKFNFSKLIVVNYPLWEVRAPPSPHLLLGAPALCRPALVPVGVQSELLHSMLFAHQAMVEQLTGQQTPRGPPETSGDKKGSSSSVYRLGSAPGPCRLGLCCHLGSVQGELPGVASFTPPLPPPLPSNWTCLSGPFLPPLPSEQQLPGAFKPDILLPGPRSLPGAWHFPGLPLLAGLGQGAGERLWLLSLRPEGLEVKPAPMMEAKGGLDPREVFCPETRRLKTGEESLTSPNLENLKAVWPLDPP
The note with it: protein: recombinant; tags: N-terminal GST; dsDNA, one strand shown. The method in brief: as §1

Another test addresses T8, ETS2 (Homo sapiens, UniProt P15036 1-469).
T8 sequence: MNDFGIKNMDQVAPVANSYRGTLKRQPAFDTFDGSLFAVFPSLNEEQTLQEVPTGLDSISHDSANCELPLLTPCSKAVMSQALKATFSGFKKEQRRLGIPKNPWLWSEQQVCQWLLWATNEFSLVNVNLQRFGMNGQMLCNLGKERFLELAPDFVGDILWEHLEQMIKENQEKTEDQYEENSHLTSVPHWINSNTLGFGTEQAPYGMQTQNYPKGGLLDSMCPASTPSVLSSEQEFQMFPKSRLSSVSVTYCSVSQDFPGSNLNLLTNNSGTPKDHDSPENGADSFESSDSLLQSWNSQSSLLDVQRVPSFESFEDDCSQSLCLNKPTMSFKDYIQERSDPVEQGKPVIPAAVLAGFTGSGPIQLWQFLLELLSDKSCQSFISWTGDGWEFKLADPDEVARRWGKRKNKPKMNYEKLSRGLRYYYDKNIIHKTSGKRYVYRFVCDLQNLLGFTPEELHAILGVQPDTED
The note with it: protein: recombinant; tags: N-terminal GST; dsDNA, one strand shown. The method in brief: as §1

A further test deals with T9, SPDEF (Homo sapiens, UniProt O95238 1-335).
T9 sequence: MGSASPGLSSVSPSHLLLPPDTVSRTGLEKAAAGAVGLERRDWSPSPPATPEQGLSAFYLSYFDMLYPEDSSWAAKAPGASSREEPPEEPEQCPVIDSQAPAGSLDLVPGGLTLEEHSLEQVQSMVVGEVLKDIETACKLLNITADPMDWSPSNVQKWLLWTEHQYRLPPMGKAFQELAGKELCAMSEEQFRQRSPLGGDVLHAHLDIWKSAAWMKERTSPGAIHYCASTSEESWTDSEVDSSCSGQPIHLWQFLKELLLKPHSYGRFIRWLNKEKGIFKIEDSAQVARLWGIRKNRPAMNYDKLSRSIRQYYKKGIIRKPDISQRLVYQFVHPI
The note with it: protein: recombinant; tags: N-terminal GST; dsDNA, one strand shown. The method in brief: as §1

In another test the target is T10, ETV7 (Homo sapiens, UniProt Q9Y603 1-341).
T10 sequence: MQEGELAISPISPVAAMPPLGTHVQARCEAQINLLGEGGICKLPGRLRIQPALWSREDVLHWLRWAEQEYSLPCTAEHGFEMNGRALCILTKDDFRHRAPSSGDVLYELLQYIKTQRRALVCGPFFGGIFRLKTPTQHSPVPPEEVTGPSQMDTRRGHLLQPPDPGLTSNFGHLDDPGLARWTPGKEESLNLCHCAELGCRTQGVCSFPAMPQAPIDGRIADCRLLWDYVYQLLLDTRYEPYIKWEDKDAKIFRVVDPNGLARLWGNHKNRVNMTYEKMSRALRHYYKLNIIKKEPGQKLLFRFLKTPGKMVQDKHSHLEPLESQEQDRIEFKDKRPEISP
The note with it: protein: recombinant; tags: N-terminal GST; dsDNA, one strand shown. The method in brief: as §1

The target of another test is T11, ELF5 (Homo sapiens, UniProt Q9UKW6-2 1-255).
T11 sequence: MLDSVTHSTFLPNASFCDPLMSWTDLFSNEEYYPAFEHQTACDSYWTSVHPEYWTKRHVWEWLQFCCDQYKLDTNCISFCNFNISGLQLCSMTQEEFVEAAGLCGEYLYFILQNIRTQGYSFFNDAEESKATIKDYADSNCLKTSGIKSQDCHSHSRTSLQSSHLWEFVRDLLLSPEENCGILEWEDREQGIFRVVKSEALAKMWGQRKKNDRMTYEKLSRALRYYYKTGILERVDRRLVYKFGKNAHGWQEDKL
The note with it: protein: recombinant; tags: N-terminal GST; dsDNA, one strand shown. The method in brief: as §1

In a further test the target is T12, ETV3 (Homo sapiens, UniProt P41162-2 1-143).
T12 sequence: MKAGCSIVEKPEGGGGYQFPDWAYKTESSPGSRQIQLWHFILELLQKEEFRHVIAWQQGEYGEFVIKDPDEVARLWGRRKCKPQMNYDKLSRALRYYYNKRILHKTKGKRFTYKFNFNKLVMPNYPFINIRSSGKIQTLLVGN
The note with it: protein: recombinant; tags: N-terminal GST; dsDNA, one strand shown. In a few lines: as §1

In the next test the target is ETV6 (Homo sapiens, UniProt P41212 1-452). The note with it: protein: recombinant; tags: N-terminal GST; dsDNA, one strand shown. In a few lines:
as §1

Chain of HSF1 (Q00613 whole entry): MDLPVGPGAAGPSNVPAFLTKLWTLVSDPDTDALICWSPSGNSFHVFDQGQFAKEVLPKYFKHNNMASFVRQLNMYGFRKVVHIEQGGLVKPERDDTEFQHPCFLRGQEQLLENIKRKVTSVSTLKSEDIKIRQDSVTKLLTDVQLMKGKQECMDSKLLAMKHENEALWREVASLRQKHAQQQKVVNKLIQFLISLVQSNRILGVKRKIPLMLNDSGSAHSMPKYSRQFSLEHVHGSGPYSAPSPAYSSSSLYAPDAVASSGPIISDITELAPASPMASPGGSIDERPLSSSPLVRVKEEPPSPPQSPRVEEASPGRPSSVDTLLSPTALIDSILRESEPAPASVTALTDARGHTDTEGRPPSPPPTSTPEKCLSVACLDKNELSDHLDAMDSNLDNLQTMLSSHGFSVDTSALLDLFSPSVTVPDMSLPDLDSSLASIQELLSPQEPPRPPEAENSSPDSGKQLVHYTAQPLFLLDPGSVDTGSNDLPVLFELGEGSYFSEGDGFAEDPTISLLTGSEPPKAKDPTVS
Chain of ETV1 (P50549 whole entry): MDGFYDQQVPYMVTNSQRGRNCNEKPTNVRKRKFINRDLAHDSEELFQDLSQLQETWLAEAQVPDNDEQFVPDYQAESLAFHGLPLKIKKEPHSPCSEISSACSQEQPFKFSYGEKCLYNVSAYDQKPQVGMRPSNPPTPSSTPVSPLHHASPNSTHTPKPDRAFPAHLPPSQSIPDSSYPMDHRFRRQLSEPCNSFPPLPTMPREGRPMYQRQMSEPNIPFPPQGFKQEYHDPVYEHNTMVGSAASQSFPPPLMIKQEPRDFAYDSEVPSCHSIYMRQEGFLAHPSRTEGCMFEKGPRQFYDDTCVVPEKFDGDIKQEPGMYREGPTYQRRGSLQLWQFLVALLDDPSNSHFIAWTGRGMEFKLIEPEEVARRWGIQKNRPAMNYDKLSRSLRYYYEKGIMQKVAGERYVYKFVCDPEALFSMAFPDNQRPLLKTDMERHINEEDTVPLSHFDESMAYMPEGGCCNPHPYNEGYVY
Chain of ETV6 (P41212 whole entry): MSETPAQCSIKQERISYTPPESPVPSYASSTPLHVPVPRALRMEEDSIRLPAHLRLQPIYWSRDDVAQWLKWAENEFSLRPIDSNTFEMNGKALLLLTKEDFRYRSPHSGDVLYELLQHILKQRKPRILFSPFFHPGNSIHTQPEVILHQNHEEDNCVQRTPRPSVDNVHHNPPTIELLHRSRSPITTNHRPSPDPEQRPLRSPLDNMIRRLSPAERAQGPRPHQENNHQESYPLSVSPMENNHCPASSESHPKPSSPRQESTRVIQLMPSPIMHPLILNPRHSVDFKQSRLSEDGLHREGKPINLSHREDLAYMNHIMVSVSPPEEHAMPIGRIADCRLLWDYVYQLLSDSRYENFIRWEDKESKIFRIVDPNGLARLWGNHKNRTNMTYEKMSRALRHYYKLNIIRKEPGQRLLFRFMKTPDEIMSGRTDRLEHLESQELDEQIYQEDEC

Consider CTGAAT, for which the binding signal in the test with FEV is 1.32 fold enrichment (6-mer frequency, TF over GST control); with ETV5 it was 1.29 fold enrichment (6-mer frequency, TF over GST control); with HSF1, 1.37 fold enrichment (6-mer frequency, TF over GST control); in the test with SPIC it was 1.29 fold enrichment (6-mer frequency, TF over GST control); with ELF4 it was 1.29 fold enrichment (6-mer frequency, TF over GST control); in the test with ELK4 it was 1.31 fold enrichment (6-mer frequency, TF over GST control). The binding signal with ETV2 was 1.5 fold enrichment (6-mer frequency, TF over GST control); in the test with ELF3, 1.15 fold enrichment (6-mer frequency, TF over GST control); with CRX, 1.34 fold enrichment (6-mer frequency, TF over GST control); in the test with ETV1 it was 1.36 fold enrichment (6-mer frequency, TF over GST control); with ERF, 1.47 fold enrichment (6-mer frequency, TF over GST control); with ETV3L it was 1.32 fold enrichment (6-mer frequency, TF over GST control). Also, the binding signal was 1.32 fold enrichment (6-mer frequency, TF over GST control) with ETS2; 1.53 fold enrichment (6-mer frequency, TF over GST control) with SPDEF; 1.17 fold enrichment (6-mer frequency, TF over GST control) with ETV7; 1.18 fold enrichment (6-mer frequency, TF over GST control) with ELF5; 1.29 fold enrichment (6-mer frequency, TF over GST control) with ETV3; 1.22 fold enrichment (6-mer frequency, TF over GST control) with ETV6.
